Measured values taken from PubChem BioAssay.
Active and inactive are the calls of the source.

Assays:
[1] = test system: Plasmodium falciparum Sir2 (PF13_0152, Sir2A); test: pfSir2 binders on small-molecule microarrays, primary screen, biochemical, small-molecule microarray, 635 nm fluorescence (AID 1098); conditions: small-molecule microarray binding, fluorescence 635 nm; higher = more signal;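 further: score merges spot fluorescence intensity with its signal-to-noise ratio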
[2] = small-molecule microarray binders of probe aDKK1, primary screen, biochemical, biotinylated probe, 635/667 nm fluorescence (AID 1099); conditions: higher = more signal;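 further: score merges 667nm spot fluorescence with signal to noise across triplicate slides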
[3] = small-molecule microarray binders of probe aCHRDL2, primary screen, biochemical, biotinylated probe, 635/667 nm fluorescence (AID 1100); conditions: higher = more signal
[4] = splicing luciferase reporter signal modulators, primary screen, spliceosome inhibition project, cell-based, HEK293, splice +/- reporter (AID 1101); conditions: luminescence, 24 h, higher = more signal, called active from +8 up or from −8 down;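 further: HEK293 cells carrying a splicing-competent luciferase reporter gene; test concentration not given here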
[5] = target: Fibroblast growth factor 10 (Homo sapiens) (UniProt O15520); test: FGF10 binders on small-molecule microarrays, primary screen, biochemical, small-molecule microarray, 635 nm fluorescence (AID 1102); conditions: FGF10 binding, fluorescence 635 nm, higher = more signal
Sequence of Fibroblast growth factor 10 (Homo sapiens) (O15520 whole entry, looked up): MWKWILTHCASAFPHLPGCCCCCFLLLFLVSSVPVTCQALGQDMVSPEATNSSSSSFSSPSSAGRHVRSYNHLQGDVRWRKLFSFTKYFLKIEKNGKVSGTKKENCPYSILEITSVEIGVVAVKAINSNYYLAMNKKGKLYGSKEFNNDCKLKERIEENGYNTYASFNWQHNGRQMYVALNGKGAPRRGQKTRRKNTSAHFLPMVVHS

[6] = test system: glycogen synthase kinase-3 (GSK3A per assay name; protocol says GSK3B); test: GSK3 binders on small-molecule microarrays, primary screen, biochemical, small-molecule microarray, 635 nm fluorescence, GSK3A (AID 1103); conditions: small-molecule microarray binding, fluorescence 635 nm; higher = more signal; further: the record names both GSK3A and GSK3B
[7] = target: Epidermal growth factor receptor (Homo sapiens) (UniProt P00533); test: EGFR binders on small-molecule microarrays, primary screen, biochemical, small-molecule microarray, 635 nm fluorescence (AID 1104); conditions: EGFR binding, higher = more signal;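 further: score merges 667 nm emission intensity with spot signal to noise over triplicate slides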
Sequence of Epidermal growth factor receptor (Homo sapiens) (P00533 whole entry, looked up): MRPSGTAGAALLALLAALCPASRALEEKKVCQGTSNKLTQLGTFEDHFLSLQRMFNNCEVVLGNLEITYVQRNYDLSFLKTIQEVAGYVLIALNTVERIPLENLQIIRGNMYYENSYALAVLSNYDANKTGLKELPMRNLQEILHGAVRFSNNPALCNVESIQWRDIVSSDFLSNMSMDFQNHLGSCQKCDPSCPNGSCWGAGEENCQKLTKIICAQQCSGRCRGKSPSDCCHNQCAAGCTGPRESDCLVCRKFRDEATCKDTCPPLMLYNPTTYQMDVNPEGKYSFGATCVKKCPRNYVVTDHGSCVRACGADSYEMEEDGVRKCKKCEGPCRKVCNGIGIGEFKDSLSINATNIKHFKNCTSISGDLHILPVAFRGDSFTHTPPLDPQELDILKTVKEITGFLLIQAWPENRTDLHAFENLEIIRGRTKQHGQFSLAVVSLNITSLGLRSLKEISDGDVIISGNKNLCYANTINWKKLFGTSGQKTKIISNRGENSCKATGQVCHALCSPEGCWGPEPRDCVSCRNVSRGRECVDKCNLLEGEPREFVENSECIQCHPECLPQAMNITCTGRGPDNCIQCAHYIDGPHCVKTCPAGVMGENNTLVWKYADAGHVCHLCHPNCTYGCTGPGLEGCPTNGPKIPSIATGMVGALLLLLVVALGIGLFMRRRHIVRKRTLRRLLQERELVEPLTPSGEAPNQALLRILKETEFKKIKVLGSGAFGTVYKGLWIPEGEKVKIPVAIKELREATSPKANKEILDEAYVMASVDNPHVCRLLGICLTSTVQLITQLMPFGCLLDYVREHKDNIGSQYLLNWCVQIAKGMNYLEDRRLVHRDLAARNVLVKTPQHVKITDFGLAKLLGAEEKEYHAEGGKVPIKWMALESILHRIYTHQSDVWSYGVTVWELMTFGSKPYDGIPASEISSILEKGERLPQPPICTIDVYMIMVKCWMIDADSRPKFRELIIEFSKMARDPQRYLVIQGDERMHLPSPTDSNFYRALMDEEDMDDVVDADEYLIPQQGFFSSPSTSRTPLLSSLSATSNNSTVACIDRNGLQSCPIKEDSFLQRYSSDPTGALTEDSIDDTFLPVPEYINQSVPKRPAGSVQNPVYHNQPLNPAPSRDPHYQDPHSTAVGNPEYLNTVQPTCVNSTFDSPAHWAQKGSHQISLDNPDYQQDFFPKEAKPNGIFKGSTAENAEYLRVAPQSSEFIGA

[8] = target: Follistatin-related protein 3 (Homo sapiens) (UniProt O95633); test: FSTL3 binders on small-molecule microarrays, primary screen, biochemical, small-molecule microarray, 635 nm fluorescence (AID 1105); conditions: FSTL3 binding, higher = more signal;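 further: score merges emission near 667 nm and signal to noise per printed spot across three slides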
Sequence of Follistatin-related protein 3 (Homo sapiens) (O95633 whole entry, looked up): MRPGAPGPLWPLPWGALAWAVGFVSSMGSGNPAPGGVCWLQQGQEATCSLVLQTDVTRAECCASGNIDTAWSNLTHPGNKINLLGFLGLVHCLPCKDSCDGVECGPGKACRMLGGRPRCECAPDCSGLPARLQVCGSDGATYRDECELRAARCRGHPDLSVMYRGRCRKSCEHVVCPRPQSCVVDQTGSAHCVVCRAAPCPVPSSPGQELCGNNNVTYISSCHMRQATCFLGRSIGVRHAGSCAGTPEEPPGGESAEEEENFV

[9] = target: Dickkopf-related protein 1 (Homo sapiens) (UniProt O94907); test: DKK1 binders on small-molecule microarrays, primary screen, biochemical, small-molecule microarray, 635 nm fluorescence scan (AID 1106); conditions: DKK1 binding, higher = more signal;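 further: score merges emission near 667 nm with signal to noise over three replicate slides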
Sequence of Dickkopf-related protein 1 (Homo sapiens) (O94907 whole entry, looked up): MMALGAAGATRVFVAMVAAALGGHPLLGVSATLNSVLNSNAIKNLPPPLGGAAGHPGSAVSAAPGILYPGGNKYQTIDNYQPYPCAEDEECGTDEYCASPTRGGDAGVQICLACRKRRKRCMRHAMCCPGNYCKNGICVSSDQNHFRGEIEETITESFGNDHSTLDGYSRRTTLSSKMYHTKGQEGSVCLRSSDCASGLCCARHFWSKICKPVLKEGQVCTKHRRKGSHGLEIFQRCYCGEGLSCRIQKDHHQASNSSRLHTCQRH

[10] = test system: Inhibin beta A chain (activin A); test: INHBA (activin A) binders on microarrays, primary screen, biochemical, small-molecule microarray, 635 nm fluorescence scan (AID 1107); conditions: small-molecule microarray binding, higher = more signal;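 further: mouse activin A protein probed at 4.33 µg/mL on printed slides; score merges bound-protein fluorescence near 667 nm with spot signal-to-noise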
[11] = test system: Human papillomavirus type 1a protein E7 (residues 44-93); test: HPV1a E7 fragment binders on microarrays, primary screen, biochemical, small-molecule microarray, residues 44-93, 635 nm fluorescence (AID 1108); conditions: small-molecule microarray binding, fluorescence 635 nm; higher = more signal;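 further: E7 fragment applied at 1 µg/mL in TBST for 1 h at 4 C; score combines spot fluorescence with its signal to noise ratio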
[12] = modulators of HCV replicon luciferase signal, primary screen, HCV replication inhibitor project, Huh7 cells, luciferase reporter (AID 1109); conditions: 48 h, higher = more signal;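 further: huh7 hepatoma cells harbouring a luciferase neomycin HCV replicon reporter; luciferase luminescence as measure of HCV replicon replication; test concentration not given here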
[13] = target: Left-right determination factor 2 (Homo sapiens) (UniProt O00292); test: LEFTY2 binders on small-molecule microarrays, primary screen, biochemical, small-molecule microarray, 635 nm fluorescence scan (AID 1110); conditions: LEFTY2 binding, higher = more signal
Sequence of Left-right determination factor 2 (Homo sapiens) (O00292 whole entry, looked up): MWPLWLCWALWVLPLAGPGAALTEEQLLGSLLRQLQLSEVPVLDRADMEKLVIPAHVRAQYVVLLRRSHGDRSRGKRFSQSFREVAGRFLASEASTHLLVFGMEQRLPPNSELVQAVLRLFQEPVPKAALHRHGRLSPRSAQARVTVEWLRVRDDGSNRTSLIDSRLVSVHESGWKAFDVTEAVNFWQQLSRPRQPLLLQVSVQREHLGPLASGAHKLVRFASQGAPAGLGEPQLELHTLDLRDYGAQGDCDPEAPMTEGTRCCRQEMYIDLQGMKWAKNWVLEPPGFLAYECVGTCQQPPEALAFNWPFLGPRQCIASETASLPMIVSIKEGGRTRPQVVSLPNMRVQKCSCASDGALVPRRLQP

[14] = target: Calmodulin-1 (Homo sapiens) (UniProt P0DP23); test: CALM1 binders on microarrays, EGTA buffer, profiling panel, biochemical, small-molecule microarray, Cy5-labelled CALM1 (AID 1111); conditions: Cy5-CALM1 binding fluorescence, higher = more signal;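 further: labelled calmodulin applied in Tris saline Tween buffer holding calcium plus EGTA and DTT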
[15] = target: Calmodulin-1 (Homo sapiens) (UniProt P0DP23); test: calcium-bound CALM1 binders on microarrays, profiling panel, artefact control for SMM control-protein annotation, biochemical, small-molecule microarray, Cy5-labelled CALM1, plus calcium (AID 1112); conditions: Cy5-CALM1 binding fluorescence, higher = more signal;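 further: score merges spot fluorescence with signal to noise from triplicate slides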
[16] = small-molecule microarray binders of probe aWnt5a, primary screen, biochemical, biotinylated probe, 635/667 nm fluorescence (AID 1113); conditions: higher = more signal;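 further: score merges 667 nm fluorescence intensity with signal-to-noise per printed feature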
[17] = small-molecule microarray binders of probe aShh, primary screen, biochemical, biotinylated probe, 635/667 nm fluorescence (AID 1114); conditions: higher = more signal;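 further: probe is biotin-labelled aShh protein from a stem cell growth factor screen; measures binding of labelled protein to compounds printed on the slide; score merges feature fluorescence at 667 nm with signal-to-noise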
[18] = small-molecule microarray binders of probe aNog, primary screen, biochemical, biotinylated probe, 635/667 nm fluorescence (AID 1115); conditions: higher = more signal;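 further: probe is biotinylated aNog protein used at 0.15 µg/mL for 1 h at 4 C; z-score combines 667 nm fluorescence of each spot with its signal to noise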
[19] = target: Torsin-1A-interacting protein 1 (Homo sapiens) (UniProt Q5JTV8); test: LAP1 binders from COS7 cell lysate, primary screen, small-molecule microarray, 635/667 nm fluorescence (AID 1116); conditions: COS7-hLAP1 lysate binding, 635 nm fluorescence, higher = more signal
Sequence of Torsin-1A-interacting protein 1 (Homo sapiens) (Q5JTV8 whole entry, looked up): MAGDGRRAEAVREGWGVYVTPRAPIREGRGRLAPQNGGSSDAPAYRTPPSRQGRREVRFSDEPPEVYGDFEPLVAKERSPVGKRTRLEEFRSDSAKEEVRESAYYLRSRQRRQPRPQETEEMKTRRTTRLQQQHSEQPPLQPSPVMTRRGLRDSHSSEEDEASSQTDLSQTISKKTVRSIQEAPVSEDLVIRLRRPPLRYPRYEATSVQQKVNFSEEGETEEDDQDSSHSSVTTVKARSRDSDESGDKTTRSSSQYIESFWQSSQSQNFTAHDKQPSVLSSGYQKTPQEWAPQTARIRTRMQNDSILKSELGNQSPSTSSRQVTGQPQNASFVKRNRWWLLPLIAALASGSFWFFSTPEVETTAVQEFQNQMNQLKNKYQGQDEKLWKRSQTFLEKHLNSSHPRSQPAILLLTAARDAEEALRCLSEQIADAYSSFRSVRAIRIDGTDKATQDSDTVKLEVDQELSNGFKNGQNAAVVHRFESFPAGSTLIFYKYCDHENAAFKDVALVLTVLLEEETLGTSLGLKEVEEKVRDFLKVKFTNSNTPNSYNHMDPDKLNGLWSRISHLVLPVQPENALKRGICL

[20] = target: Alpha-bungarotoxin (Bungarus multicinctus) (UniProt P60615); test: alpha-bungarotoxin binders on microarray, profiling panel, artefact control for SMM control protein annotation, biochemical, small-molecule microarray, Alexa647 label, 635/667 nm fluorescence (AID 1117); conditions: alpha-BTX-A647 binding fluorescence, higher = more signal
Sequence of Alpha-bungarotoxin (Bungarus multicinctus) (P60615 whole entry, looked up): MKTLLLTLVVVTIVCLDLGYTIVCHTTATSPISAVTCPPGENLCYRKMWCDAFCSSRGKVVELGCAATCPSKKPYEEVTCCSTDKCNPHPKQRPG

Row | SMILES | composite z-score [1] | composite z-score [2] | composite z-score [3] | z-score [4] | composite z-score [5] | composite z-score [6] | composite z-score [7] | composite z-score [8] | composite z-score [9] | composite z-score [10] | composite z-score [11] | z-score [12] | composite z-score [13] | composite z-score [14] | composite z-score [15] | composite z-score [16] | composite z-score [17] | composite z-score [18] | composite z-score [19] | composite z-score [20]
1 | CC(C)N1CC=CC23O[C@@H]4/C=C\CCCOC(=O)C4[C@H]2C(=O)N(CCCCCCO)[C@@H]3C1=O (stereo not given in full) | 1.44 | 0.0846 | 0.777 | 0.569 (inactive) | -0.614 | -0.24 | -1.12 | -1.04 | -1.08 | 1.03 | 0.509 | -0.276 | -1.46 | -0.954 | -0.488 | -0.0643 | -0.346 | 0.345 | 0.881 | -1.5
2 | COC(=O)C(CC#Cc1ccc2c(c1)[C@]1(C(=O)N2)[C@H](c2ccc(OCCO)cc2)N2[C@H](c3ccccc3)[C@H](c3ccccc3)OC(=O)[C@H]2[C@@H]1C(=O)N1CCN(c2ncccn2)CC1)C(=O)OC | 1.35 | 0.841 | 0.782 | 0.0768 (inactive) | 1.14 | 1.32 | 0.331 | 1.37 | 0.982 | 0.53 | 0.233 | -1.49 | 1.28 | 1.48 | 0.43 | -0.0286 | 0.214 | -0.889 | 1.2 | 1.3
3 | CN(C)C(=O)[C@@]1(Cc2ccccc2)COC(c2ccc(OCCCO)cc2)=N1 | 0.429 | -0.246 | -0.0283 | -0.781 (inactive) | -0.304 | 0.792 | 0.197 | -0.718 | -0.59 | -0.512 | -0.112 | -1.4 | -0.906 | 0.153 | 0.369 | -0.319 | 0.0526 | -0.646 | 2 | -0.579
4 | O=C(O)[C@@H]1C[C@@H]2C(=O)N3CCC[C@H]3C(=O)N2[C@@H]1c1cccc(OCCO)c1 | 2.07 | 2.67 | 1.72 | 0.0627 (inactive) | 1.36 | 1.44 | 1.41 | 1.54 | 1.9 | 1.98 | 1.49 | -0.444 | 1.56 | 1.69 | 0.815 | 0.94 | 2.65 | 3.05 | 3.85 | 2.99
5 | CCCCC(=O)N(CCN1CCOCC1)[C@@H]1CC(C(=O)NCCO)=C[C@H](Oc2c(I)cc(CO)cc2OC)[C@H]1O | 0.787 | -0.309 | -0.764 | 0.751 (inactive) | 0.318 | 0.725 | 0.349 | 0.412 | 0.817 | 0.0845 | 0.33 | 0.282 | 0.653 | -0.282 | -0.598 | -0.19 | -0.358 | -0.31 | -0.0458 | 0.354
6 | O=c1cccc(-c2ccc(F)cc2)o1 | 0.347 | 0.328 | -0.3 | 0.362 (inactive) | 0.948 | 0.716 | 0.444 | 0.74 | 0.399 | 0.457 | -0.399 | -0.228 | 0.55 | -0.236 | -0.33 | -0.1 | 0.216 | 0.0416 | -0.184 | 0.241
7 | C=C(COC)C(=O)CC[C@H](OC(C)=O)c1ccc(OCCO)cc1 | 0.761 | -0.0747 | -0.0486 | -1.5 (inactive) | 1.35 | -0.143 | -0.0056 | 0.576 | 0.722 | 0.136 | 0.159 | -1.17 | 0.557 | -0.2 | -1.08 | -0.0445 | -0.0011 | -0.0562 | 3.4 | 0.915
8 | C=C[C@H](C)[C@H](OC(=O)Nc1ccc(OC)cc1)c1ccc(OCCO)cc1 | 0.515 | -0.115 | 0.931 | -0.921 (inactive) | -1.12 | -0.78 | -2.13 | -0.844 | -1.28 | -0.801 | -0.562 | 0.0055 | -2.08 | -1.39 | -0.0296 | -0.222 | -0.0553 | -0.142 | -0.18 | -1.79
9 | C=C(COC)/C(=C/C[C@H](OC(C)=O)c1cccc(OCCO)c1)c1cnc2ccccc2c1 | 1.38 | -0.0559 | 0.0794 | 0.344 (inactive) | 1.51 | 0.965 | 0.771 | 1.58 | 0.83 | 1.75 | 1.4 | -1.7 | 0.536 | -0.0062 | -0.892 | -0.0512 | -0.147 | 0.353 | 0.416 | 2.04
10 | C=CCN1C(=O)[C@@]2(O[C@@H](CCO)[C@H]([Si](C)(C)c3ccc(OC)cc3)[C@H]2C)c2cc(N3CCOC3=O)ccc21 | 0.392 | 0.0757 | 0.213 | -0.887 (inactive) | -0.0196 | 0.612 | -0.114 | 0.0282 | -0.381 | -0.171 | 1.31 | -4.84 | -0.135 | 0.278 | 0.444 | -0.0981 | -0.243 | -0.0239 | 0.878 | 0.105
11 | O=C1C[C@@](C(=O)NCC(F)(F)F)(c2ccc([N+](=O)[O-])cc2)[C@@H](c2ccc(CO)cc2)N1CC12CC3CC(CC(C3)C1)C2 | 1.4 | 1.09 | 0.957 | -2.11 (inactive) | 1.44 | 1.07 | 1.13 | 1.03 | 0.927 | 0.469 | 0.913 | -3.33 | 0.309 | 0.835 | 0.569 | 0.0044 | 0.315 | 0.542 | 1.31 | 0.987
12 | [N-]=[N+]=NCc1ccccc1[C@@H]1OC(c2ccc(OCCCO)cc2)=N[C@]1(Cc1ccccc1N=[N+]=[N-])C(=O)N1CCCCC1 | 0.785 | 0.561 | 0.321 | 0.327 (inactive) | 0.548 | 0.363 | 0.435 | 0.491 | -0.221 | 1.29 | 1.41 | -2.12 | 0.0538 | 1.93 | 1.26 | -0.248 | -0.023 | -0.538 | 0.482 | 0.671
13 | COCCCNC(=O)[C@@H]1c2ccccc2C(=O)N(C2Cc3ccccc3C2)[C@H]1c1ccc(CO)cc1 | 0.122 | 0.299 | 0.186 | 0.0141 (inactive) | 0.639 | 1.04 | 0.172 | 0.121 | 0.447 | 0.952 | 0.661 | -0.689 | 0.173 | -0.362 | -0.518 | -0.152 | -0.229 | -0.532 | 0.685 | -0.0047
14 | C=C[C@@H](C)[C@@H](OC(=O)Nc1ccc(SC)cc1)c1ccc(OCCO)cc1 | 1.4 | -0.289 | 0.753 | -1.01 (inactive) | 0.472 | 0.335 | 0.0159 | 0.426 | -0.185 | 0.0303 | 1.27 | -0.181 | -0.0734 | 1.24 | 0.305 | -0.0512 | -0.0192 | -0.358 | 0.882 | 0.954
15 | NC(=O)N1C(=O)C2C(C1=O)C1C=C(CCCO)C2C(C2CC2)N1Cc1cccc(OC(F)(F)F)c1 (stereo not given) | 1.59 | -0.306 | -0.345 | 0.0948 (inactive) | 0.075 | -0.186 | -0.595 | -0.494 | -0.0361 | 0.561 | 0.504 | -1.4 | -0.219 | -0.143 | 0.2 | -0.173 | -0.138 | 0.56 | 0.691 | -0.187
